Bioassay records (PubChem)
WRN inhibitor – qHTS for Inhibitors of WRN Helicase. Potency, µM (highest dose often 114 µM), for inactives: at the top dose activity change, negative = inhibition, usual class: inhibitors. Bifunctional 3'-5' exonuclease/ATP-dependent helicase WRN (Homo sapiens), Q14191. WRN helicase unwinding, fluorescent forked duplex, kinetic. 360,000 compounds, 0.46% hits; also: potency is read from the fitted curve at half-maximal effect; % is scaled to controls: 0 for no effect and ±100 for the full control effect; nearly all actives have a fitted effect of over 55% in size
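Enzyme (20 nM final) and test compound sit together 15 min at room temperature before substrate addition. Substrate is a single-forked duplex oligonucleotide (100 nM) labelled with fluorophore and quencher, with 2 mM ATP; helicase unwinding raises red fluorescence, read kinetically.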
Pol iota inh – qHTS for Inhibitors of Polymerase Iota; Potency, µM (doses to about 115 µM), without a hit: at the top dose activity, negative = inhibition, actives largely listed as inhibitors; Pol iota fluorescent replication assay, 10 min; DNA polymerase iota (Homo sapiens), Q9UNA4; 390,000 compounds, 1% hits; AID 588590, 2011; also: potency is read from the fitted curve at half-maximal effect
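Pol iota at 10 nM preincubated 15 min with compounds at room temperature; reaction started with fluorescent substrate, 50 nM final. Fluorescence read kinetically at 0 and 10 min; buffer-only wells as negative control.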
PI5P4Ka inh – qHTS for Inhibitors of phosphatidylinositol 5-phosphate 4-kinase (PI5P4K). max response, %. 330,000 compounds, 1.2% hits. Phosphatidylinositol 5-phosphate 4-kinase type-2 alpha (Homo sapiens), P48426. PI5P4Kalpha enzyme, ADP-Glo luminescence, 60 min; active compounds read low. AID 652105, 2013; active = max response of -50% or lower; inconclusive = between -30% and -50%; inactive = -30% or higher; also: value at the top dose of about 77 µM; % is scaled to controls: 0 for no effect and ±100 for the full control effect
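qHTS, 1536-well: enzyme/substrate mix, compound by pin tool, 5 microM ATP final; RT 60 min; ADP-Glo reagents 1 (45 min) then 2 (30 min); luminescence.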
Pol beta inh – qHTS Assay for Inhibitors of DNA Polymerase Beta; P06746; Pol beta primer extension/strand displacement, fluorescence kinetic; Potency, µM (titrated, usually from 114 µM), for inactives: at the top dose activity change, negative = inhibition, most hits filed as inhibitors; 340,000 compounds, 1.3% hits; AID 485314, 2010; also: potency is read from the fitted curve at half-maximal effect; % is scaled to controls: 0 for no effect and ±100 for the full control effect
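Pol beta (10 nM) was preincubated with compound for 15 min at room temperature. The reaction was then started with 50 nM substrate and read immediately and after a further 10 min at room temperature.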
POLK inh – qHTS for Inhibitors of Polymerase Kappa; Potency, µM (highest dose often 107 µM), without a hit: at the top dose activity, negative = inhibition, actives largely listed as inhibitors; DNA polymerase kappa (Homo sapiens), Q9UBT6; 400,000 compounds, 0.53% hits; purified Pol kappa, fluorescent DNA synthesis assay, 10 min; also: potency is read from the fitted curve at half-maximal effect; % is scaled to controls: 0 for no effect and ±100 for the full control effect
Target sequence (Q9UBT6 whole entry, looked up): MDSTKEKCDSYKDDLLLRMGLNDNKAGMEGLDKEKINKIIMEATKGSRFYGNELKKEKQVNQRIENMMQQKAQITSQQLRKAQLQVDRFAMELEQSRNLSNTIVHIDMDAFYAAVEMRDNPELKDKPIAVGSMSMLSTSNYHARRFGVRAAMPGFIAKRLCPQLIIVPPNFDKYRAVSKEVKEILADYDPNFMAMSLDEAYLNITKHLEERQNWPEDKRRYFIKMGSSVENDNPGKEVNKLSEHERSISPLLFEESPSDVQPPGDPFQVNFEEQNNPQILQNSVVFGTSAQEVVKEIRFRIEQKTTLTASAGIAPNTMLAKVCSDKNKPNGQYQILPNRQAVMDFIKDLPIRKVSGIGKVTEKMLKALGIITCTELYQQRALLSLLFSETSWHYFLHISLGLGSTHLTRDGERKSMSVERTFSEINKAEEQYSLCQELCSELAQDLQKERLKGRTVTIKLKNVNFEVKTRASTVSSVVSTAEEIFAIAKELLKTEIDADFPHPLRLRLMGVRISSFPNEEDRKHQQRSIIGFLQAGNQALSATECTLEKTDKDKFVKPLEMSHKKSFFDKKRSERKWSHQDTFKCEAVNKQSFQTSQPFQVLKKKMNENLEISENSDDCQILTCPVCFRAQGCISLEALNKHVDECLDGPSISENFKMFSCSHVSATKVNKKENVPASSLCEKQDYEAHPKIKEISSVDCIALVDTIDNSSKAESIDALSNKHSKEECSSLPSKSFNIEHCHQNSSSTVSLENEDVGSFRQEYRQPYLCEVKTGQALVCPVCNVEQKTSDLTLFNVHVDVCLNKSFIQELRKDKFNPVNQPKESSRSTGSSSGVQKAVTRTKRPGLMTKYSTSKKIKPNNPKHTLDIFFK
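Pol kappa 10 nM + cpd, 15 min RT; start w/ substrate 50 nM final; fluorescence kinetic read, 0 and 10 min. Neg ctrl: buffer, no enzyme.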
POLH inh – qHTS for Inhibitors of Polymerase Eta; DNA polymerase eta (Homo sapiens), Q9Y253; recombinant Pol eta, fluorescent DNA replication assay; Potency, µM (top dose mostly 114 µM), for inactives: top-dose activity change, negative = inhibition, most hits filed as inhibitors; 390,000 compounds, 1.2% hits; AID 588591, 2011; also: potency is read from the fitted curve at half-maximal effect; % is scaled to controls: 0 for no effect and ±100 for the full control effect
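Fluorescent replication assay: 50 nM final substrate added after a 15 min room-temperature compound preincubation with 10 nM enzyme. Signal taken at 0 min and again at 10 min.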
Starred values were filed as active, the others as inactive; ? = inconclusive; · = no result given; [ ] = dose if it differs, or a comment. Only some compounds are listed: those with a hit (about 2.8% of all), similar ones and a draw of the others. Unless noted, calls follow the shape of the dose curve; as a rule, active = well fitted curve in the direction sought with a large enough effect; inconclusive = small, poorly fitted or top-dose-only effect, or another doubt; inactive = no such curve, though single readings can be large; an effect the other way counts as inactive or inconclusive.

SMILES	WRN inhibitor	Pol iota inh	PI5P4Ka inh	Pol beta inh	POLK inh	POLH inh
Cc1cc(/C=C2\C(=O)NC(=O)N(c3ccc(Cl)cc3)C2=O)c(C)n1C	-5%	-13%	2	1%	-19%	-6%
COC(=O)C[C@@](O)(CCC(C)(C)O)C(=O)O[C@@H]1C(OC)=C[C@]23CCCN2CCc2cc4c(cc2[C@@H]13)OCO4	·	·	·	·	13%[60.1 µM]	·
O=C(Cc1ccccc1)OCc1ccccc1	-4%	6%	5	·	0%	-10%
CCOc1ccc(N2C(=O)NC(=O)/C(=C\c3ccccc3[N+](=O)[O-])C2=O)cc1	-6%	?	?	-11%	-14%	2%
CC(C)(O)[C@@H]1[C@H]2OC(=O)[C@@H]1[C@]1(O)C[C@H]3O[C@]34C(=O)O[C@H]2[C@@]14C (tested in a mixture with another compound)	·	·	·	·	-8%[19.4 µM]	·
COC(=O)C1=C(c2ccc(F)cc2OCc2ccccc2)C[C@@H]2CC[C@H]1N2C(=O)NCc1ccco1	-21%	?	-22	·	?	45µM*
C=C1C([C@@H](O)C[C@H](C)C2O[C@@]3(CCCCO3)CC[C@H]2C)OC2CC[C@@]3(CC[C@@H](/C=C/[C@@H](C)C4CC(C)=C[C@]5(O4)O[C@H](C[C@@](C)(O)C(=O)O)CCC5O)O3)OC2[C@@H]1O (stereo not given in full)	·	·	·	·	0%[19.4 µM]	·
N#CN=C1SCCN1Cc1ccc(Cl)nc1	·	·	·	·	14%[60.1 µM]	·
CCS(=O)(=O)N1N=C(c2cccc(NS(C)(=O)=O)c2)CC1c1ccccc1 (stereo not given)	50µM*	34%	5	32µM*	-2%	45µM*
O=c1[nH]c(=O)n(Cc2ccco2)c(O)c1C=NCCN1CCOCC1	-20%	?	-20	8%	-24%	10µM*
COC(=O)C(O)(c1ccc(NC(=O)c2ccccc2)cc1)C(F)(F)F (stereo not given)	0%	28%	0	1%	-2%	-25%
C[C@@H](N)[C@@H](O)c1ccc(O)c(O)c1	·	·	·	·	1µM*	·
CCN(CC)c1ccc(/C=C2/C(=O)NC(=O)N(CC3CCCO3)C2=O)cc1 (stereo not given)	-34%	?	-23	19%	-2%	3%
CC(=O)Nc1cc(Cl)c(N=Cc2ccc(O)cc2O)cc1Cl	-18%	?	?	10µM*	-8%[60.1 µM]	79µM*
CC[C@]1(O)CC(O[C@@H]2CC(N(C)C)C(O)C(C)O2)c2c(cc3c(c2O)C(=O)c2c(O)cccc2C3=O)C1C(=O)OC (stereo not given in full)	·	·	·	·	6.3µM*	·
O=CN1CCCCC1C1CC[C@H]2CCCCN2C1 (stereo not given in full)	·	·	·	·	-13%[19.4 µM]	·
O=C(CN1C(=O)S/C(=C\C=C\c2ccccc2)C1=O)Nc1ccccc1C(=O)O	-25%	?	-67*	-7%	4%	35µM*
Cc1ccc(NC2C(=O)NC(=O)NC2=O)cc1	-18%	0.71µM*	1	·	-15%	79µM*
CCOc1ccc(N2C(=O)/C(=C\c3cccs3)C(=O)NC2=S)cc1	40µM*	18µM*	-64*	?	-9%	-15%
O=C1NC(=S)N(c2ccccc2F)C(=O)/C1=C\c1cccs1	50µM*	?	-91*	5%	-10%	-3%
Oc1cc(O)c2c(c1)OC(c1cc(O)c(O)c(O)c1)C(O)C2 (stereo not given)	·	·	·	·	4µM*	·
CC(Cc1ccc(OCC(=O)O)cc1)NCC(O)c1cccc(Cl)c1 (stereo not given)	·	12%[58.9 µM]	·	12%[57.1 µM]	-4%[60.1 µM]	-4%[57.1 µM]
C[C@]12CCC3C(C=CC4=CC(=O)CC[C@]43C)C1CC[C@]2(O)CCC(=O)O (stereo not given in full)	·	·	·	·	-9%[60.1 µM]	·
Cc1cccn2c(=O)c(/C=C(\C#N)c3nc4ccccc4s3)c(Oc3ccc(F)cc3)nc12	·	?	·	?	-4%	79µM*
COc1ccc(OC)c(C(O)C(C)N)c1 (stereo not given)	6%	21%	2	11%	-8%[60.1 µM]	-14%
SMILES	WRN inhibitor	Pol iota inh	PI5P4Ka inh	Pol beta inh	POLK inh	POLH inh
CN(C)[C@H]1C(=O)C(C(N)=O)=C(O)[C@]2(O)C(=O)C3=C(O)c4c(O)cccc4[C@@](C)(O)[C@H]3C[C@@H]12	·	·	·	·	-8%[12 µM]	·
C=CCC1(CC)C(=O)NC(=S)NC1=O	-3%	10%	-2	·	-13%	-10%
Oc1cc[c]([Hg][Cl])cc1	·	·	·	·	0%[19.4 µM]	·
O=C1NC(=O)C(Nc2ccccc2)C(=O)N1	5%[11.6 µM]	3.2µM*	9	·	-6%	4%
CCOc1cc(C=C2C(=O)NC(=O)NC2=O)cc([N+](=O)[O-])c1O	·	·	·	3%	·	·
O=NN1CCCC1c1cccnc1 (stereo not given)	·	·	·	·	3%[19.4 µM]	·
C[C@H](N)[C@H](O)c1ccc(O)c(O)c1	·	·	·	·	0.75µM*	·
CC(=O)[C@H]1CC[C@H]2C3CC[C@H]4C[C@](C)(O)CC[C@]4(C)C3CC[C@]12C (stereo not given in full)	·	·	·	·	1%[60.1 µM]	·
CC(=O)N1CC[N+](C)(C)CC1	·	·	·	·	2%[19.4 µM]	·
COc1cc(C=C(C#N)C#N)cc(O)c1O	·	?	·	-11%[57.1 µM]	·	11µM*
Cc1c(O)c(O)cc2c1CC=C1[C@]3(C)CC[C@]4(C)CC[C@@](C)(C(=O)O)CC4[C@]3(C)CC[C@]12C (stereo not given in full)	·	·	·	·	-6%[60.1 µM]	·
O=c1[nH]c(=O)n(Cc2ccco2)c(O)c1C=NCc1ccco1	-5%[11.6 µM]	40µM*	·	?	-28%	89µM*
C[C@H](NC(=O)[C@@H](N)Cc1ccc(O)cc1)C(=O)NCC(=O)N(C)[C@@H](Cc1ccccc1)C(=O)N[C@H](CO)CCS(C)=O (stereo not given in full)	·	·	·	·	-3%[19.4 µM]	·
CCOP(=S)(OCC)O/N=C(\C#N)c1ccccc1Cl	·	·	·	·	-4%[60.1 µM]	·
[O]=[Sb]([OH])([OH])[c]1ccccc1	·	20µM*	·	·	25µM*	·
COc1ccc(NC(=O)N2CC3(CCN(C(=O)Oc4ccccc4)CC3)C2)cc1	·	·	·	·	-9%[60.1 µM]	·
